Usually AC50 stands for the midpoint of the concentration-response curve, whichever way the signal moves.

The record followed here is PubChem BioAssay (EPA / NIEHS).

Each structure is given as a SMILES string. The source made the active and inactive calls. The calls were made as follows: active = hit-call score of the fitted dose curve at least 0.9, where 1 is the maximum; inactive = score below 0.9.

Common to all, as to conditions: mRNA level, 48 h; actives raise or lower the signal
Read-out in assay [1]: Fatty Acid-Binding Protein 1 (FABP1), FABP1 (gene 2168)
Description: LTEA_HepaRG_FABP1: Life Technologies and Expression Analysis (LTEA) Assay for Fatty Acid-Binding Protein 1 (FABP1) using HepaRG (AID 2283494). The essentials:
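FABP1 expression by TaqMan qRT-PCR, normalised to three housekeeping genes, in HepaRG cells after 48 h chemical treatment. Eight-point half-log series topping at 100 uM in 0.5% DMSO, duplicates; gain or loss fitted relative to vehicle.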

Read-out in assay [2]: Cytochrome P450 4A22 (Homo sapiens) (UniProt Q5TCH4)
The assay is described as follows: LTEA_HepaRG_CYP4A22: Life Technologies and Expression Analysis (LTEA) Assay for Cytochrome P450 4A22 (CYP4A22) using HepaRG (AID 2283495). Put shortly:
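qRT-PCR of CYP4A22 mRNA (Fluidigm TaqMan, normalized to three housekeeping genes) after 48 h chemical exposure of HepaRG cells; 8-point half-log series, top 100 uM, 0.5% DMSO vehicle. Bidirectional curve fitting vs DMSO baseline.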

Read-out in assay [3]: Cytochrome P450 7A1 (Homo sapiens) (UniProt P22680)
The assay is described as follows: LTEA_HepaRG_CYP7A1: Life Technologies and Expression Analysis (LTEA) Assay for Cytochrome P450 7A1 (CYP7A1) using HepaRG (AID 2283496). The essentials:
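HepaRG, 48 h exposure, 8-pt half-log series from 100 uM, 0.5% DMSO vehicle, duplicates. Readout: TaqMan qRT-PCR mRNA vs three housekeeping genes; bidirectional curve fit against DMSO baseline.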

Read-out in assay [4]: Glutathione S-Transferase (GSTA2), GSTA2 (gene 2939)
Description: LTEA_HepaRG_GSTA2: Life Technologies and Expression Analysis (LTEA) Assay for Glutathione S-Transferase (GSTA2) using HepaRG (AID 2283497). The essentials: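 GSTA2 transcript levels came from Fluidigm TaqMan qRT-PCR normalized to three housekeeping genes, fitted in both directions against DMSO. HepaRG cultures received chemicals for 48 h in serum-free induction medium (0.5% DMSO), 8 half-log concentrations up to 100 uM, duplicate.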

Read-out in assay [5]: Glutamate-cysteine ligase catalytic (GCLC), GCLC (gene 2729)
Description: LTEA_HepaRG_GCLC: Life Technologies and Expression Analysis (LTEA) Assay for Glutamate-cysteine ligase catalytic (GCLC) using HepaRG (AID 2283498). The essentials: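 Expression by TaqMan qRT-PCR, normalized to three housekeeping genes (ACTB, GAPDH, POLR2A), with up- or down-regulation fitted against DMSO. HepaRG cells dosed in duplicate for 48 h with 8 half-log concentrations up to 100 uM, vehicle 0.5% DMSO.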

Read-out in assay [6]: growth arrest and DNA damage 45 (GADD45G), GADD45G (gene 10912)
Description: LTEA_HepaRG_GADD45G: Life Technologies and Expression Analysis (LTEA) Assay for growth arrest and DNA damage 45 (GADD45G) using HepaRG (AID 2283499). Put shortly:
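Differentiated human HepaRG cells in serum-free induction medium were exposed for 48 h to 8 half-log concentrations up to 100 uM in 0.5% DMSO, in duplicate. GADD45G mRNA was measured by TaqMan qRT-PCR, normalised to ACTB, GAPDH and POLR2A, and fitted bidirectionally against DMSO.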

Read-out in assay [7]: Glutamate-cysteine ligase regulatory (GCLM), GCLM (gene 2730)
Description: LTEA_HepaRG_GCLM: Life Technologies and Expression Analysis (LTEA) Assay for Glutamate-cysteine ligase regulatory (GCLM) using HepaRG (AID 2283500). Put shortly: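 GCLM expression quantified by qRT-PCR, normalized to three housekeeping genes, after 48 h chemical treatment of HepaRG cells in duplicate at 8 concentrations (top 100 uM, half-log steps, 0.5% DMSO). Changes fitted both directions against vehicle.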

Read-out in assay [8]: Glutathione S-transferase M3 (GSTM3), GSTM3 (gene 2947)
The assay is described as follows: LTEA_HepaRG_GSTM3: Life Technologies and Expression Analysis (LTEA) Assay for Glutathione S-transferase M3 (GSTM3) using HepaRG (AID 2283501). The essentials:
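Differentiated HepaRG cells in serum-free induction medium were exposed in duplicate for 48 h to 8 half-log concentrations up to 100 uM in 0.5% DMSO. GSTM3 mRNA was measured by TaqMan qRT-PCR, normalized to ACTB/GAPDH/POLR2A, and fitted bidirectionally versus DMSO.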

Read-out in assay [9]: Heat shock 70 kDa protein 1 (HSPA1A), gene 3303
Description: LTEA_HepaRG_HSPA1A: Life Technologies and Expression Analysis (LTEA) Assay for Heat shock 70 kDa protein 1 (HSPA1A) using HepaRG (AID 2283502). Put shortly:
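HSPA1A expression measured by qRT-PCR with ACTB/GAPDH/POLR2A normalization; curves fitted in both directions relative to DMSO vehicle. Exposure: 48 h in HepaRG cells, duplicate 8-point half-log series from 100 uM, 0.5% DMSO, serum-free induction medium.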

Read-out in assay [10]: Hypoxia-inducible factor 1-alpha (Homo sapiens) (UniProt Q16665)
Description: LTEA_HepaRG_HIF1A: Life Technologies and Expression Analysis (LTEA) Assay for Hypoxia-inducible factor 1 (HIF1A) Trancription factor using HepaRG (AID 2283503). The essentials: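 HIF1A transcript level read by qRT-PCR (ACTB, GAPDH, POLR2A normalization) after 48 h chemical exposure of HepaRG cultures. Eight half-log concentrations, top 100 uM, 0.5% DMSO vehicle, duplicates; bidirectional curve fit against DMSO baseline.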

Read-out in assay [11]: 3-Hydroxy-3-Methylglutaryl-CoA Synthase 2 (HMGCS2), HMGCS2 (gene 3158)
Description: LTEA_HepaRG_HMGCS2: Life Technologies and Expression Analysis (LTEA) Assay for 3-Hydroxy-3-Methylglutaryl-CoA Synthase 2 (HMGCS2) using HepaRG (AID 2283504). The essentials: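 Differentiated human HepaRG cells were exposed in duplicate for 48 h in serum-free induction medium to eight concentrations (top 100 uM, half-log steps, 0.5% DMSO). HMGCS2 mRNA was quantified by TaqMan qRT-PCR, normalised to ACTB, GAPDH and POLR2A, then fitted bidirectionally against DMSO.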

Read-out in assay [12]: HGF (gene 3082)
Description: LTEA_HepaRG_HGF: Life Technologies and Expression Analysis (LTEA) Assay for Hepatocyte Growth Facto (HGF) using HepaRG (AID 2283505). Put shortly:
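Differentiated human HepaRG cells in serum-free induction medium were exposed in duplicate for 48 h to eight concentrations (top 100 uM, half-log steps, 0.5% DMSO). HGF mRNA was quantified by qRT-PCR, normalized to ACTB, GAPDH and POLR2A.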

Read-out in assay [13]: Insulin Like Growth Factor 1 (IGF1), IGF1 (gene 3479)
Description: LTEA_HepaRG_IGF1: Life Technologies and Expression Analysis (LTEA) Assay for Insulin Like Growth Factor 1 (IGF1) using HepaRG (AID 2283506). Put shortly: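 Expression measured by TaqMan qRT-PCR on a Fluidigm array, with three housekeeping genes for normalisation, after 48 h treatment of HepaRG cells. Top concentration 100 uM with half-log steps, 0.5% DMSO vehicle, bidirectional fit.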

Read-out in assay [14]: Intercellular Adhesion Molecule 1 (ICAM1), ICAM1 (gene 3383)
Description: LTEA_HepaRG_ICAM1: Life Technologies and Expression Analysis (LTEA) Assay for Intercellular Adhesion Molecule 1 (ICAM1) using HepaRG (AID 2283507). Put shortly: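 Differentiated HepaRG cells in serum-free induction medium were exposed in duplicate for 48 h to eight half-log concentrations up to 100 uM in 0.5% DMSO. Transcript levels were measured by qRT-PCR normalized to ACTB, GAPDH and POLR2A; bidirectional fits relative to DMSO.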

Read-out in assay [15]: Insulin-like growth factor-binding protein 1 (IGFBP1), IGFBP1 (gene 3484)
Description: LTEA_HepaRG_IGFBP1: Life Technologies and Expression Analysis (LTEA) Assay for Insulin-like growth factor-binding protein 1 (IGFBP1) using HepaRG (AID 2283508). The essentials:
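Differentiated human HepaRG cells in serum-free induction medium were exposed in duplicate for 48 h to eight concentrations, top 100 uM with half-log dilutions, in 0.5% DMSO. Transcript levels came from qRT-PCR normalised to ACTB, GAPDH and POLR2A, fitted bidirectionally against DMSO.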

Read-out in assay [16]: Interleukin 6 (IL6), IL6 (gene 3569)
The assay is described as follows: LTEA_HepaRG_IL6: Life Technologies and Expression Analysis (LTEA) Assay for Interleukin 6 (IL6) using HepaRG (AID 2283509). The essentials:
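Transcript levels, normalized to three housekeeping genes, were quantified by qRT-PCR after 48 h chemical treatment of HepaRG cells. Eight-point half-log series from 100 uM in 0.5% DMSO, duplicates. Fitted both directions against DMSO baseline.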

Read-out in assay [17]: Interleukin 6 Receptor (IL6R), IL6R (gene 3570)
Description: LTEA_HepaRG_IL6R: Life Technologies and Expression Analysis (LTEA) Assay for Interleukin 6 Receptor (IL6R) using HepaRG (AID 2283510). Put shortly:
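IL6R transcript level by qRT-PCR after 48 h chemical exposure (8-point, half-log, max 100 uM, 0.5% DMSO vehicle) of HepaRG cells in serum-free induction medium. Normalized to three housekeeping genes; curves fitted in both directions relative to DMSO.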

Read-out in assay [18]: Potassium channel subfamily K member 1 (KCNK1), KCNK1 (gene 3775)
The assay is described as follows: LTEA_HepaRG_KCNK1: Life Technologies and Expression Analysis (LTEA) Assay for Potassium channel subfamily K member 1 (KCNK1) using HepaRG (AID 2283511). Put shortly:
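KCNK1 transcript measured by TaqMan qRT-PCR against three housekeeping genes, after HepaRG cells were treated 48 h with eight half-log concentrations (top 100 uM, 0.5% DMSO). Curves fitted bidirectionally relative to vehicle.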

Read-out in assay [19]: JUN Transcription Factor, JUN (gene 3725)
The assay is described as follows: LTEA_HepaRG_JUN: Life Technologies and Expression Analysis (LTEA) Assay for JUN Transcription Factor using HepaRG (AID 2283513). The essentials:
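mRNA measured by TaqMan qRT-PCR after 48 h chemical exposure of HepaRG cultures; normalization to three housekeeping genes. Duplicate eight-point half-log curves from 100 uM in 0.5% DMSO; gain or loss fitted against DMSO baseline.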

Read-out in assay [20]: Keratin 19 (KRT19), KRT19 (gene 3880)
The assay is described as follows: LTEA_HepaRG_KRT19: Life Technologies and Expression Analysis (LTEA) Assay for Keratin 19 (KRT19) using HepaRG (AID 2283512). The essentials:
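Differentiated human HepaRG cells, plated 48 h, were exposed in duplicate for 48 h in serum-free induction medium to eight half-log concentrations up to 100 uM in 0.5% DMSO. KRT19 mRNA was quantified by qRT-PCR, normalized to ACTB, GAPDH and POLR2A, and fitted bidirectionally versus DMSO.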

Chain of Hypoxia-inducible factor 1-alpha (Homo sapiens) (Q16665 whole entry, looked up): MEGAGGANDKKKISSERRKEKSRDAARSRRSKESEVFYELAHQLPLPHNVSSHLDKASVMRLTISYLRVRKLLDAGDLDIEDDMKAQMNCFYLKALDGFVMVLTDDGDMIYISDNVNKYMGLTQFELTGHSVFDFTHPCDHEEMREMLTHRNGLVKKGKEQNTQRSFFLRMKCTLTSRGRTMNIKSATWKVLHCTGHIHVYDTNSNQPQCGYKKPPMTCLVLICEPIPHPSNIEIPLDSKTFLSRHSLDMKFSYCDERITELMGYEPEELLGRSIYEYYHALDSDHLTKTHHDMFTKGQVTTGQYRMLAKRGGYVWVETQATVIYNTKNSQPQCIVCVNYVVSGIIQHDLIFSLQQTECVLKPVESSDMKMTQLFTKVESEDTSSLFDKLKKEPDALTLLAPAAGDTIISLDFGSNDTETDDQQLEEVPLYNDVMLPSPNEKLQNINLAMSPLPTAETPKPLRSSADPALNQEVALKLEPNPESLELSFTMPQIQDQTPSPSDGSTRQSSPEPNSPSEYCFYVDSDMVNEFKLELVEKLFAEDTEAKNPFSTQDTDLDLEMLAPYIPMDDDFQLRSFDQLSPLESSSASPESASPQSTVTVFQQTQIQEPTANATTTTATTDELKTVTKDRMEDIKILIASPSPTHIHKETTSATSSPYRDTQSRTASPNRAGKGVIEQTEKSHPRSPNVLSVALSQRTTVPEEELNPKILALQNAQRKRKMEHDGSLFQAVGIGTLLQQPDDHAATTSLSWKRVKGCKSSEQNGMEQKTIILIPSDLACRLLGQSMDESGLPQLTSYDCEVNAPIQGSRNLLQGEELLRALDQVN

With `CCN(CC)c1ccccc1`, the result in assay [1], in assay [2], in assay [3], in assay [4], in assay [5] and in assay [6] was inactive. Also, the result in [7], in assay [8], in [9], in assay [10], in [11] and in [12] was inactive. Moreover, the compound was classed as inactive in assay [13], in [14], in [15], in assay [16], in [17] and in assay [18]. Besides, the call in [19] was inactive.
Turning to `CCCN(CCC)c1c([N+](=O)[O-])cc(C(C)C)cc1[N+](=O)[O-]`, the AC50 in [1] was 9.92 µM (active); in assay [3] it was 50 µM (active); in assay [7], 9.92 µM (active); in assay [8] it was 3.04 µM (active); in assay [9] it was 16.7 µM (active); in [13], 71.1 µM (active). Further, the call in assay [2], in assay [4], in [5], in assay [6], in assay [10] and in assay [11] was inactive. Also, the result in assay [12], in assay [14], in assay [15], in [16], in assay [17] and in assay [18] was inactive. Besides, the compound was called inactive in assay [20] and in assay [19].
As for `c1nc[nH]n1`, the call in assay [1], in [2], in assay [3], in assay [4], in assay [5] and in [6] was inactive. Further, the compound was classed as inactive in assay [7], in [9], in assay [10], in assay [11], in assay [12] and in [13]. Besides, the call in [15], in assay [16], in [17] and in assay [19] was inactive. For the same compound, the values for the AC50 in [8], in assay [14] and in assay [18] were 12.6 µM (active), 0.112 µM (active) and 0.116 µM (active), respectively.
Take `O=[N+]([O-])c1ccc(Cl)c(Cl)c1`: the result in assay [1], in assay [2], in assay [3], in assay [4], in assay [5] and in assay [6] was inactive. Also, the compound was classed as inactive in [7], in assay [8], in assay [9], in assay [10], in assay [11] and in [12]. Moreover, the result in assay [13], in assay [14], in assay [15], in assay [16], in assay [17] and in assay [18] was inactive. In addition, the result in [19] was inactive.
Regarding `CCOS(=O)(=O)OCC`, the result in assay [1], in assay [2], in assay [3], in [4], in assay [5] and in [6] was inactive. Further, the compound was classed as inactive in assay [7], in assay [8], in [9], in assay [10], in [11] and in assay [12]. The outcome in assay [13], in [14], in assay [15], in assay [16], in [17] and in assay [18] was inactive. Also, in [19], the compound was called inactive.
